Target: Streptavidin (Streptomyces avidinii) (UniProt P22629)
Assay: streptavidin binders on small-molecule microarray, primary screen, artefact control for SMM compound annotation, biophysical, 635/667 nm fluorescence (AID 1147);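 further: signal reflects streptavidin binding to arrayed compounds as a control protein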
Conditions: streptavidin binding, higher = more signal

Streptavidin (Streptomyces avidinii), sequence (P22629 whole entry, looked up): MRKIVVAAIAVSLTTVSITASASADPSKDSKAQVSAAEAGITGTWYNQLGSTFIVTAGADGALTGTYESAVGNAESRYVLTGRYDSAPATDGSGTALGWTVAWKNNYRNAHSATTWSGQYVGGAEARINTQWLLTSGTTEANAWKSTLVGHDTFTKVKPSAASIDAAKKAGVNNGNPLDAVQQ

For `C=C(COC)/C(=C/C[C@H](OC(=O)c1ccncc1)c1ccc(CO)o1)c1cnc2ccccc2c1`, which composite z-score is on record?
Its composite z-score is 1.16.

Which composite z-score does the source give for `COc1ccc(C#Cc2ccc3c(c2)[C@]2(C(=O)N3)[C@H](c3ccc(O)cc3)N3[C@H](c4ccccc4)[C@H](c4ccccc4)OC(=O)[C@H]3[C@@H]2C(=O)Nc2nc3ccccc3s2)cc1` here?
The composite z-score was 1.02.

Which composite z-score does the source give for `[N-]=[N+]=Nc1ccccc1C[C@@]1(C(=O)N2CCOCC2)N=C(c2ccc(OCCCO)cc2)O[C@@H]1c1ccccc1` here?
The composite z-score was 0.269.

For `C=C[C@@H](CO)N(Cc1ccc(OC)cc1)S(=O)(=O)c1ccc(Br)cc1`, which composite z-score is on record?
The composite z-score was 0.396.

For `COc1ccc(CCNC(=O)[C@@]2(Sc3ccc(C)cc3)CC(=O)N(Cc3ccccc3C(F)(F)F)[C@@H]2c2ccc(CO)cc2I)cc1`, which composite z-score is on record?
The composite z-score was -0.975.

With `CCOC(=O)C[C@H]1[C@H](OC(=O)c2ccccc2-c2ccccc2)[C@@H](NC(=O)c2ccc3ccccc3n2)c2cc(OCCCO)ccc2N1C(=O)Cc1ccc(OC)cc1` as the compound, how does the composite z-score read?
The composite z-score was -0.0997.

For `C=CCN1Cc2ccccc2[C@@H]2OC(c3ccc(OCCCO)cc3)=N[C@]2(CC=C)C1=O`, which composite z-score is on record?
Its composite z-score is 0.579.

With `O=C(Cc1ccccc1)[C@H]1C2C=CCCC(c3ccccc3)=C2CN1Cc1ccccc1` (some centres undefined) as the compound, how does the composite z-score read?
Its composite z-score is -0.144.

For `C=CC[C@@]1(C(=O)NCCCOC)N=C(c2ccc(OCCCO)cc2)O[C@@H]1c1ccccc1N=[N+]=[N-]`, which composite z-score is on record?
Its composite z-score is 0.77.

For `COc1cccc(C)c1NC(=O)O[C@H]1[C@H](OC(=O)Nc2ccc3c(c2)OCO3)[C@@H](OC(=O)Nc2ccc3c(c2)OCO3)[C@@H](OC)O[C@@H]1CO`, which composite z-score is on record?
Its composite z-score is 1.3.

For `C=CCC(OC(C)=O)[C@@H]1[C@@H](N(Cc2ccc(-c3ccccc3)cc2)C(=O)c2ccc(-c3ccccc3)cc2)c2cc(OCCCO)ccc2N1C(=O)c1ccc2ccccc2c1` (some centres undefined), which composite z-score is on record?
The composite z-score was 0.485.

With `COC(=O)C(CC#Cc1ccc2c(c1)[C@]1(C(=O)N2)[C@H](c2ccc(O)cc2)N2[C@H](c3ccccc3)[C@H](c3ccccc3)OC(=O)[C@H]2[C@@H]1C(=O)NC[C@H](O)c1ccccc1)C(=O)OC` as the compound, how does the composite z-score read?
Its composite z-score is 0.379.

Which composite z-score does the source give for `COc1cccc(C)c1NC(=O)O[C@H]1[C@H](OC(=O)Nc2ccccc2-c2ccccc2)[C@H](OC(=O)Nc2ccccc2-c2ccccc2)[C@@H](OC)O[C@@H]1CO` here?
The composite z-score was 1.26.

For `CCCCC(CC)C(O)C1C=CC2C(=O)N(c3ccccc3)C(=O)C2N1Nc1ccccc1F` (centres undefined), which composite z-score is on record?
The composite z-score was 0.0844.

With `C=CC[C@]1(C(=O)N2CCOCC2)COC(c2ccc(OCCCO)cc2)=N1` as the compound, how does the composite z-score read?
Its composite z-score is 1.76.

With `CCOC(=O)C[C@H]1[C@H](OC(=O)Cc2ccc3c(c2)OCO3)[C@@H](NC(=O)C2CCCCC2)c2cc(OCCCO)ccc2N1C(=O)c1ccccc1` as the compound, how does the composite z-score read?
The composite z-score was 0.584.

For `O=C1O[C@@H](c2ccccc2)[C@@H](c2ccccc2)N2[C@@H](c3ccc(O)cc3)[C@]3(C(=O)Nc4ccc(C#CCCO)cc43)[C@@H](C(=O)N3CCN(c4ncccn4)CC3)[C@H]12`, which composite z-score is on record?
The composite z-score was -0.704.

Which composite z-score does the source give for `O[C@@H](Cc1ccccc1)[C@@H](/C=C/C1CC1)N(CC#Cc1ccccc1)Cc1ccccc1Br` here?
Its composite z-score is -0.5.

With `CCCC1(C(=O)OC)C=C2C(=C(C)C(=O)C2C)CN1` (centres undefined) as the compound, how does the composite z-score read?
Its composite z-score is -0.381.

For `O=C1C2C=CC(C(O)c3ccco3)N(Nc3ccccc3F)C2C(=O)N1c1ccccc1` (centres undefined), which composite z-score is on record?
Its composite z-score is 0.99.

For `COc1ccc([Si](C)(C)[C@@H]2[C@@H](CCO)O[C@]3(C(=O)N(Cc4ccccc4)c4ccc(N5C(=O)c6cccc7cccc5c67)cc43)[C@H]2C)cc1`, which composite z-score is on record?
Its composite z-score is 0.305.

For `CC(C)=C1C(=O)C(c2ccccc2)=C2CN3C(=O)N(CCc4ccccc4)C(=O)[C@]3(Cc3ccc(C(F)(F)F)cc3)[C@H]21`, which composite z-score is on record?
The composite z-score was 0.37.

Which composite z-score does the source give for `CCCCCN1CC=CC23O[C@@H]4/C=C\CCC(C)OC(=O)C4[C@H]2C(=O)N(C(CO)C(C)C)[C@@H]3C1=O` (some centres undefined) here?
Its composite z-score is -0.282.

Which composite z-score does the source give for `COC(=O)[C@@]1(Cc2ccc(OC)cc2)[C@H]2c3cc(C(=O)N4CCCC4)n(CCO)c3C[C@H]2CN1C(=O)c1ccccc1` here?
Its composite z-score is 0.342.

Tested on: not listed separately
Assay: small-molecule binders of probe aInhba, primary screen, biochemical, small-molecule microarray, 635/667 nm fluorescence (AID 1148);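 further: score merges 667nm spot fluorescence with signal-to-noise for antibody binding to printed compounds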
Conditions: higher = more signal

With `CCOC(=O)C[C@H]1[C@H](OC(=O)c2ccccc2-c2ccccc2)[C@@H](NC(=O)c2ccc3ccccc3c2)c2cc(OCCCO)ccc2N1C(=O)c1ccccc1` as the compound, how does the composite z-score read?
Its composite z-score is 0.102.

Which composite z-score does the source give for `O=C1OCCC=C[C@H]2OC34C=CCN(Cn5nnc6ccccc65)C(=O)[C@H]3N(CCCO)C(=O)[C@@H]4C12` (some centres undefined) here?
Its composite z-score is -0.161.

For `O=C(C1N=C(c2ccc(OCCCO)cc2)N(c2ccccc2)O1)N1CCCCC1` (centres undefined), which composite z-score is on record?
The composite z-score was 0.271.

For `CCCCC[C@H]1OC[C@@]23C=C(Br)[C@@H](CC12)[C@@]1(CO1)C3=O` (some centres undefined), which composite z-score is on record?
Its composite z-score is -0.128.

Which composite z-score does the source give for `C=CC[C@]1(C(=O)N2CCCCC2)N=C(c2ccc(OCCCO)cc2)O[C@H]1c1ccccc1CN=[N+]=[N-]` here?
The composite z-score was 0.121.

Which composite z-score does the source give for `COCCCNC(=O)[C@@H]1c2ccccc2C(=O)N(C(C)C)[C@H]1c1ccc(CO)cc1` here?
Its composite z-score is -0.045.

Which composite z-score does the source give for `CCCCN1CC=CC23O[C@@H]4/C=C\CCC(C)OC(=O)C4[C@H]2C(=O)N(CCCO)[C@@H]3C1=O` (some centres undefined) here?
Its composite z-score is -0.247.

With `CN(C)C(=O)[C@]1(CCC(=O)OC(C)(C)C)N=C(c2ccc(OCCCO)cc2)O[C@@H]1c1ccccc1CN=[N+]=[N-]` as the compound, how does the composite z-score read?
Its composite z-score is -0.071.

Which composite z-score does the source give for `C=CCNC(=O)[C@@H]1[C@H]2C(=O)O[C@H](c3ccccc3)[C@H](c3ccccc3)N2[C@H](c2ccc(OCCO)cc2)[C@@]12C(=O)N(C(=O)OCCOC)c1ccc(C#Cc3ccc(OC)cc3)cc12` here?
Its composite z-score is 0.0497.

For `CCCN1C(=O)[C@@]2(Cc3ccccc31)N=C(c1ccc(OCCCO)cc1)O[C@H]2c1ccccc1`, which composite z-score is on record?
Its composite z-score is -0.016.

Which composite z-score does the source give for `CC1CC/C=C\[C@H]2OC34C=CCN(Cc5ccccc5)C(=O)[C@H]3N(C(CO)C(C)C)C(=O)[C@@H]4C2C(=O)O1` (some centres undefined) here?
Its composite z-score is -0.0695.

With `C=C(COC)/C(=C/C[C@H](OC(=O)c1ccncc1)c1ccc(CO)o1)c1cnc2ccccc2c1` as the compound, how does the composite z-score read?
The composite z-score was -0.0933.

For `COc1ccc(C#Cc2ccc3c(c2)[C@]2(C(=O)N3)[C@H](c3ccc(O)cc3)N3[C@H](c4ccccc4)[C@H](c4ccccc4)OC(=O)[C@H]3[C@@H]2C(=O)Nc2nc3ccccc3s2)cc1`, which composite z-score is on record?
Its composite z-score is 0.0797.

For `[N-]=[N+]=Nc1ccccc1C[C@@]1(C(=O)N2CCOCC2)N=C(c2ccc(OCCCO)cc2)O[C@@H]1c1ccccc1`, which composite z-score is on record?
Its composite z-score is -0.135.

Which composite z-score does the source give for `C=C[C@@H](CO)N(Cc1ccc(OC)cc1)S(=O)(=O)c1ccc(Br)cc1` here?
The composite z-score was -0.154.

With `COc1ccc(CCNC(=O)[C@@]2(Sc3ccc(C)cc3)CC(=O)N(Cc3ccccc3C(F)(F)F)[C@@H]2c2ccc(CO)cc2I)cc1` as the compound, how does the composite z-score read?
Its composite z-score is 0.0714.

For `CCOC(=O)C[C@H]1[C@H](OC(=O)c2ccccc2-c2ccccc2)[C@@H](NC(=O)c2ccc3ccccc3n2)c2cc(OCCCO)ccc2N1C(=O)Cc1ccc(OC)cc1`, which composite z-score is on record?
Its composite z-score is 0.0442.

Which composite z-score does the source give for `C=CCN1Cc2ccccc2[C@@H]2OC(c3ccc(OCCCO)cc3)=N[C@]2(CC=C)C1=O` here?
Its composite z-score is 0.462.

With `O=C(Cc1ccccc1)[C@H]1C2C=CCCC(c3ccccc3)=C2CN1Cc1ccccc1` (some centres undefined) as the compound, how does the composite z-score read?
The composite z-score was -0.0494.

Which composite z-score does the source give for `C=CC[C@@]1(C(=O)NCCCOC)N=C(c2ccc(OCCCO)cc2)O[C@@H]1c1ccccc1N=[N+]=[N-]` here?
Its composite z-score is 0.0713.

Which composite z-score does the source give for `COc1cccc(C)c1NC(=O)O[C@H]1[C@H](OC(=O)Nc2ccc3c(c2)OCO3)[C@@H](OC(=O)Nc2ccc3c(c2)OCO3)[C@@H](OC)O[C@@H]1CO` here?
Its composite z-score is 0.0319.

For `C=CCC(OC(C)=O)[C@@H]1[C@@H](N(Cc2ccc(-c3ccccc3)cc2)C(=O)c2ccc(-c3ccccc3)cc2)c2cc(OCCCO)ccc2N1C(=O)c1ccc2ccccc2c1` (some centres undefined), which composite z-score is on record?
Its composite z-score is -0.101.

Which composite z-score does the source give for `COC(=O)C(CC#Cc1ccc2c(c1)[C@]1(C(=O)N2)[C@H](c2ccc(O)cc2)N2[C@H](c3ccccc3)[C@H](c3ccccc3)OC(=O)[C@H]2[C@@H]1C(=O)NC[C@H](O)c1ccccc1)C(=O)OC` here?
Its composite z-score is 0.0769.

With `COc1cccc(C)c1NC(=O)O[C@H]1[C@H](OC(=O)Nc2ccccc2-c2ccccc2)[C@H](OC(=O)Nc2ccccc2-c2ccccc2)[C@@H](OC)O[C@@H]1CO` as the compound, how does the composite z-score read?
Its composite z-score is 0.0128.

Which composite z-score does the source give for `CCCCC(CC)C(O)C1C=CC2C(=O)N(c3ccccc3)C(=O)C2N1Nc1ccccc1F` (centres undefined) here?
The composite z-score was -0.128.

Which composite z-score does the source give for `C=CC[C@]1(C(=O)N2CCOCC2)COC(c2ccc(OCCCO)cc2)=N1` here?
The composite z-score was 0.166.

For `CCOC(=O)C[C@H]1[C@H](OC(=O)Cc2ccc3c(c2)OCO3)[C@@H](NC(=O)C2CCCCC2)c2cc(OCCCO)ccc2N1C(=O)c1ccccc1`, which composite z-score is on record?
The composite z-score was -0.0313.

Which composite z-score does the source give for `O=C1O[C@@H](c2ccccc2)[C@@H](c2ccccc2)N2[C@@H](c3ccc(O)cc3)[C@]3(C(=O)Nc4ccc(C#CCCO)cc43)[C@@H](C(=O)N3CCN(c4ncccn4)CC3)[C@H]12` here?
The composite z-score was 0.0214.

With `O[C@@H](Cc1ccccc1)[C@@H](/C=C/C1CC1)N(CC#Cc1ccccc1)Cc1ccccc1Br` as the compound, how does the composite z-score read?
Its composite z-score is -0.183.

For `CCCC1(C(=O)OC)C=C2C(=C(C)C(=O)C2C)CN1` (centres undefined), which composite z-score is on record?
The composite z-score was 0.0487.

Which composite z-score does the source give for `O=C1C2C=CC(C(O)c3ccco3)N(Nc3ccccc3F)C2C(=O)N1c1ccccc1` (centres undefined) here?
The composite z-score was 0.0275.

For `COc1ccc([Si](C)(C)[C@@H]2[C@@H](CCO)O[C@]3(C(=O)N(Cc4ccccc4)c4ccc(N5C(=O)c6cccc7cccc5c67)cc43)[C@H]2C)cc1`, which composite z-score is on record?
Its composite z-score is -0.179.

Which composite z-score does the source give for `CC(C)=C1C(=O)C(c2ccccc2)=C2CN3C(=O)N(CCc4ccccc4)C(=O)[C@]3(Cc3ccc(C(F)(F)F)cc3)[C@H]21` here?
The composite z-score was 0.23.

For `CCCCCN1CC=CC23O[C@@H]4/C=C\CCC(C)OC(=O)C4[C@H]2C(=O)N(C(CO)C(C)C)[C@@H]3C1=O` (some centres undefined), which composite z-score is on record?
The composite z-score was -0.101.

Which composite z-score does the source give for `COC(=O)[C@@]1(Cc2ccc(OC)cc2)[C@H]2c3cc(C(=O)N4CCCC4)n(CCO)c3C[C@H]2CN1C(=O)c1ccccc1` here?
Its composite z-score is 0.372.

— PubChem BioAssay
